Measured values published in PubChem BioAssay AID1159580 (chemical genetic matrix, 2015).
Where “and” joins values, the source holds several entries; their conditions need not be identical. Equal entries are not always repeated. Hit rate of the full screen: of about 5,500 compounds, about 2,000 (36%) were called active. About 18% were inconclusive and are not listed. Rule as the data show it: active = normalized growth mostly below about 0.91 (no sharp cut-off); inconclusive = no clear call, values can overlap the other calls; inactive = mostly above about 0.92. This is one part of the list.

Experiment: chemical genetic growth profiling, strain panel (AID 1159580);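 also: tested at 20 µM; growth read once vehicle control cultures reached saturation at 30 °C; 1 = growth at the plate median or of vehicle wells; lower values mean less growth of the strain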
Conditions: S. cerevisiae deletion strains, growth OD

Measured: normalized growth

CCn1cc(C(=O)O)c(=O)c2cnc(N3CCNCC3)nc21
inactive: locus YAL021C, strain ccr4, stronger effect = lower value 1.02 | locus YAL026C, strain drs2, stronger effect = lower value 1.03 | locus YAL030W, strain snc1, stronger effect = lower value 1.03 | locus YBL061C, strain skt5, stronger effect = lower value 1.04 | locus YBR009C, strain hhf1, stronger effect = lower value 1.02 | locus YBR021W, strain FUR4, stronger effect = lower value 0.997 | locus YBR023C, strain chs3, stronger effect = lower value 1.03 | locus YBR171W, strain sec66, stronger effect = lower value 1.04 | locus YBR229C, strain ROT2, stronger effect = lower value 0.98 | locus YBR231C, strain swc5, stronger effect = lower value 0.998 | locus YBR279W, strain paf1, stronger effect = lower value 1.01 | locus YCL011C, strain gbp2, stronger effect = lower value 1.04 | locus YCL016C, strain dcc1, stronger effect = lower value 1.01 | locus YCL029C, strain bik1, stronger effect = lower value 0.987 | locus YCL069W, strain vba3, stronger effect = lower value 1.02 | locus YCR088W, strain abp1, stronger effect = lower value 1.02 | locus YDL005C, strain med2, stronger effect = lower value 1 | locus YDL035C, strain GPR1, stronger effect = lower value 1.01 | locus YDL040C, strain nat1, stronger effect = lower value 1 | locus YDL074C, strain BRE1, stronger effect = lower value 1.06 | locus YDL101C, strain DUN1, stronger effect = lower value 0.994 | locus YDL134C, strain PPH21, stronger effect = lower value 0.986 | locus YDL185W, strain tfp1, stronger effect = lower value 0.985 | locus YDL192W, strain arf1, stronger effect = lower value 0.985 | locus YDR001C, strain nth1, stronger effect = lower value 1.01 | locus YDR069C, strain doa4, stronger effect = lower value 1.02 | locus YDR101C, strain arx1, stronger effect = lower value 1.01 | locus YDR137W, strain rgp1, stronger effect = lower value 1 | locus YDR159W, strain sac3, stronger effect = lower value 0.945 | locus YDR162C, strain NBP2, stronger effect = lower value 0.992 | locus YDR195W, strain ref2 0.975 | locus YDR297W, strain sur2, stronger effect = lower value 1 | locus YDR318W, strain mcm21, stronger effect = lower value 1.01 | locus YDR334W, strain swr1, stronger effect = lower value 1.02 | locus YDR335W, strain msn5, stronger effect = lower value 1.01 | locus YDR388W, stronger effect = lower value 0.993 | locus YDR392W, strain spt3, stronger effect = lower value 0.959 | locus YDR502C, strain sam2, stronger effect = lower value 1 | locus YEL003W, strain gim4, stronger effect = lower value 1.02 | locus YEL037C, strain rad23, stronger effect = lower value 1.01 | locus YEL061C, strain CIN8 (second series), stronger effect = lower value 1 | locus YEL061C, strain CIN8, stronger effect = lower value 0.995 | locus YER015W, strain faa2, stronger effect = lower value 1.02 | locus YER016W, strain bim1, stronger effect = lower value 1.02 | locus YER110C, stronger effect = lower value 0.987 | locus YER111C, strain swi4, stronger effect = lower value 1.02 | locus YER155C, strain BEM2 (second series), stronger effect = lower value 0.981 | locus YER155C, strain BEM2, stronger effect = lower value 0.983 | locus YER167W, strain BCK2, stronger effect = lower value 0.987 | locus YFR010W, strain ubp6, stronger effect = lower value 1 | locus YGL078C, strain dbp3, stronger effect = lower value 1 | locus YGL086W, strain mad1, stronger effect = lower value 1.01 | locus YGL167C, strain pmr1, stronger effect = lower value 1.01 | locus YGL173C, strain kem1, stronger effect = lower value 1 | locus YGL227W, strain vid30, stronger effect = lower value 1.01 | locus YGL240W, strain doc1, stronger effect = lower value 0.988 | locus YGL248W, strain PDE1, stronger effect = lower value 1 | locus YGL253W, strain hxk2, stronger effect = lower value 1.04 | locus YGR078C, strain PAC10, stronger effect = lower value 1.05 | locus YGR135W, strain pre9, stronger effect = lower value 0.963 | locus YGR252W, strain gcn5, stronger effect = lower value 1 | locus YHR013C, strain ard1, stronger effect = lower value 1.04 | locus YHR027C, strain rpn1, stronger effect = lower value 1.01 | locus YHR030C, strain SLT2, stronger effect = lower value 0.983 and 1.06 | locus YHR079C, strain IRE1 (second series), stronger effect = lower value 0.992 | locus YHR079C, strain IRE1, stronger effect = lower value 1.03 | locus YHR094C, strain hxt1, stronger effect = lower value 0.984 | locus YHR129C, strain ARP1, stronger effect = lower value 0.986 | locus YHR142W, strain chs7, stronger effect = lower value 1.04 | locus YHR200W, strain rpn10, stronger effect = lower value 0.988 | locus YIL066C, strain RNR3, stronger effect = lower value 1.01 | locus YIL073C, strain SPO22, stronger effect = lower value 0.961 | locus YIL125W, strain kgd1, stronger effect = lower value 0.993 | locus YIR030C, strain dcg1, stronger effect = lower value 0.986 | locus YJL092W, strain hpr5, stronger effect = lower value 1.02 | locus YJL095W, strain BCK1 (second series), stronger effect = lower value 1 | locus YJL095W, strain BCK1, stronger effect = lower value 1.03 and 1.04 | locus YJL115W, strain asf1, stronger effect = lower value 1 | locus YJL129C, strain trk1, stronger effect = lower value 1.04 | locus YJL134W, strain LCB3, stronger effect = lower value 0.983 | locus YJL154C, strain vps35, stronger effect = lower value 1.03 | locus YJL164C, strain tpk1, stronger effect = lower value 1.05 | locus YJL166W, strain qcr8, stronger effect = lower value 1.02 | locus YJL168C, strain set2, stronger effect = lower value 0.99 | locus YJL187C, strain SWE1 (second series), stronger effect = lower value 1.02 | locus YJL187C, strain SWE1, stronger effect = lower value 1.02 | locus YJR043C, strain POL32, stronger effect = lower value 1 | locus YJR066W, strain TOR1, stronger effect = lower value 1
